Measurements reported in PubChem BioAssay (NCI).
The panel holds about 83,000 compounds, 20% with a hit somewhere; the sample as a whole holds those more often.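 Interpretation: 100, growth as untreated; towards 0, rising growth inhibition; 0, no net growth; 0 to -100, cell death. Compounds scoring below 10 were considered active.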 Unmarked numbers belong to inactive results. Activity calls are given as the source filed them.

Assays:
Test in all cases: NCI-60 one-dose screen, 48 h (100 = growth as untreated, 0 = no growth, -100 = all killed)
Settings in all cases: 10 µM unless noted
[1] = system: SK-MEL-2 melanoma
[2] = system: EKVX NSCLC
[3] = system: SN12C renal
[4] = system: UO-31 renal
[5] = system: TK-10 renal
[6] = system: ACHN renal
[7] = system: CAKI-1 renal
[8] = system: A498 renal
[9] = system: CCRF-CEM leukemia
[10] = system: MOLT-4 leukemia

Compound | growth [1] | growth [2] | growth [3] | growth [4] | growth [5] | growth [6] | growth [7] | growth [8] | growth [9] | growth [10]
CCc1nnc(NC(=O)c2ccoc2COc2ccccc2)s1 | 54.3% | 58.2% | 55.7% | 60.7% | 108% | 64.8% | 41.9% | 59.2% | 39.3% | 25.3%
CC(=O)NC1=C(C#N)C(c2ccccc2Cl)c2c(ccc3ccccc23)O1 (stereo not given) | 59.2% | 63.5% | 70.8% | 49.8% | 141% | 65% | 37.2% | 56.2% | 60.8% | 50.2%
CC[C@H](CC[C@@H](C)[C@H]1CC[C@H]2[C@@H]3/C(=C/c4cccnc4)C(=O)C4=CC(=O)CC[C@]4(C)[C@H]3CC[C@]12C)C(C)C | 103% | 99% | 86.3% | 65.4% | 112% | 93.9% | 77.9% | 98.3% | 43.4% | 67.5%
Cc1csc(Nc2nc(-c3ccc(Cl)cc3)nc(C(Cl)(Cl)Cl)n2)n1 | 112% | 76.6% | 94.1% | 84.8% | 100% | 49.5% | 78.1% | 85.2% | 90% | 84.4%
C=C(C)[C@@H]1CC[C@]2(C(=O)OC)CC[C@]3(C)[C@H](CC[C@@H]4[C@@](C)(CC/C(N)=N/O)[C@H](C(=C)C)CC[C@]43C)[C@@H]12 | 97.9% | 97% | 97.2% | 93% | 105% | 101% | 77.7% | 95.1% | 107% | 92.4%
CC1(C)CC[C@]2(CO)CC[C@]3(C)C(=CC[C@@H]4[C@@]5(C)CC[C@H](NCO)C(C)(C)[C@@H]5CC[C@]43C)[C@@H]2C1 | -38% (active) | 41% | -75.2% (active) | -58.9% (active) | 100% | -69.2% (active) | -71.9% (active) | 84.2% | 0.708% (active) | -19.7% (active)
O=C1CNCCN1 | 106% | 101% | 97.8% | 91.7% | 100% | 106% | 93.1% | 98% | 99.7% | 94%
Cc1ccc(NC2CC(=O)N(c3c(C)cc(C)cc3C)C2=O)c(C)c1 (stereo not given) | 112% | 95.3% | 97.2% | 81.2% | 106% | 101% | 95.6% | 105% | 88.6% | 94.6%
CCCCn1c(-c2ccc(O)cc2)cn2c3c(=O)[nH]c(=O)n(C)c3nc12 | 45.8% | 85.9% | 78% | 70.2% | 86.7% | 92.6% | 86.6% | 75.8% | 80% | 58.6%
COC(=O)[C@]12CC[C@@H](C)[C@H](C)[C@@H]1C1=CC[C@@H]3[C@@]4(C)C[C@@H](OC(C)=O)[C@H](O)[C@@](C)(COC(C)=O)[C@@H]4[C@H](O)C[C@@]3(C)[C@]1(C)CC2 | -73.6% (active) | -88.8% (active) | -69.9% (active) | -81.6% (active) | -86.5% (active) | -91.9% (active) | -88.2% (active) | -94.4% (active) | -54.3% (active) | -34.3% (active)
N#Cc1cnc2cc(OC[C@@H](O)CO)c(NC(=O)CC3CSSC3)cc2c1Nc1ccc(OCc2cccc(F)c2)c(Cl)c1 | -67.7% (active) | -68% (active) | -70.3% (active) | 50.5% | -60.5% (active) | 3.6% (active) | 62.7% | -62% (active) | -46.4% (active) | -50.4% (active)
N#C/C(=C\c1ccc(-c2ccc(Cl)cc2)o1)c1nc(-c2ccco2)cs1 | 102% | 48.6% | 92.8% | 74.3% | 62.2% | 101% | 89.3% | 108% | 93.9% | 97.5%
O=S(=O)(NCCCNc1cc(-c2cn(-c3ccccc3)nc2-c2cccc(O)c2)ccn1)c1ccc(F)cc1 | 44.7% | 51.2% | 47.3% | 21.9% | 50.6% | 32.8% | 41.4% | 34.3% | 19.4% | 18.8%
CC1=CC(=O)N(c2cccc3c(N4C(=O)C=C(C)C4=O)cccc23)C1=O | 87.5% | 108% | 93.3% | 33.3% | 35.3% | 1.27% (active) | 10.9% | 124% | 11.2% | 4.75% (active)
COc1cc(OC)c2c(c1)c1nc3cc(C)c(C)cc3nc1n2CCN(C)C | 103% | 89.2% | 82.1% | 74.1% | 182% | 84.3% | 69.7% | 105% | 79.6% | 73.2%
CCCCC/C(=C\c1ccccc1)C1OC(C)C(C)O1 (stereo not given) | 83.5% | 103% | 97.2% | 101% | 91% | 101% | 93.6% | 105% | 97.2% | 110%
C[C@]12CC[C@@H]3c4ccc(O)cc4CC[C@H]3[C@@H]1C[C@H](O)[C@@H]2O | 104% | 67.4% | 94.9% | 78.2% | 100% | 93.7% | 90.5% | 92.6% | 103% | 109%
CC1(C)C(=O)CC[C@]2(C)[C@H]3C(=O)C=C4[C@@H]5C[C@@](C)(C(=O)NCCNCCN)CC[C@]5(C)CC[C@@]4(C)[C@]3(C)CC[C@@H]12 | 121% | 105% | 86% | 76.8% | 147% | 104% | 92.5% | 101% | 75.9% | 82.5%
O=C(/C=C/c1cccc(O)c1)c1ccccc1O | 84.1% | 86.9% | 83.7% | 73.9% | 121% | 86.9% | 50.4% | 106% | 47.1% | 66.9%
C=C(C)[C@@H]1CC[C@]2(C(=O)N3CCCNCC3)CC[C@]3(C)[C@H](CC[C@@H]4[C@@]5(C)CCC(=O)C(C)(C)[C@@H]5CC[C@]43C)[C@@H]12 | 118% | 98.3% | 84% | 85.5% | 127% | 105% | 67.8% | 89.5% | 84.2% | 63.3%
CC1(C)CC[C@]2(C(=O)Nc3ccccn3)CC[C@]3(C)C(=CC[C@@H]4[C@@]5(C)C/C(=C/c6ccncc6)C(=O)C(C)(C)[C@@H]5CC[C@]43C)[C@@H]2C1 | 63.3% | 39.3% | 34.4% | 36.9% | 77.4% | -11.9% (active) | 40.4% | -17.2% (active) | 25.4% | 11.6%
COC(c1ccccc1)(c1ccccc1)c1ccccc1 | 118% | 85.3% | 97% | 105% | 123% | 101% | 72.1% | 104% | 131% | 123%
COC(=O)[C@]12CC[C@@H](C)[C@H](C)[C@@H]1C1=CC[C@@H]3[C@@](C)(CC#N)C4=C(C[C@@]3(C)[C@]1(C)CC2)OC[C@]4(C)C=O | -40.2% (active) | -11.8% (active) | 1.64% (active) | 6.25% (active) | 3.82% (active) | 7.19% (active) | 9.24% (active) | -91.7% (active) | 1.66% (active) | 2.4% (active)
O=c1[nH]c(=S)[nH]c2nc[nH]c12 | 117% | 97.2% | 96.2% | 62.7% | 113% | 104% | 108% | 93.4% | 106% | 97.8%
Cc1cc2nc3c4cc(N)ccc4n(CCN(C)C)c3nc2cc1C | 17.6% | 16.8% | 8.2% (active) | -6.21% (active) | 41.3% | -9.44% (active) | -3% (active) | 46.3% | 23.8% | 3.65% (active)
CN(C)c1ccc(N=C2C=CC(=O)C=C2)cc1 | 97.1% | 75.3% | 92% | 73.7% | 111% | 69.3% | 81% | 93.1% | 75.5% | 51.3%
